Test results as given in PubChem BioAssay (Tox21).
Records with an inconclusive call do not appear. Unmarked numbers belong to inactive results. Calls follow the shape of the dose curve; as a rule, active = well fitted activation curve with a large enough effect in the repeat runs; inconclusive = weak or mixed curves; inactive = flat fitted curve, though single readings scatter.

Assay: A CellTox Green Cytotoxicity Assay to monitor cytotoxicity in HepG2 cells - 8 hour (AID 1224890); also: nearly all actives have a fitted effect of over 45% in size
Conditions: CellTox Green fluorescence; series mostly up to 76.8 µM; cytotoxicity increase: at the top concentration
Outline: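 HepG2, 600 cells/well premixed w/ CellTox Green; 5 h settle, 37 C/5% CO2; pintool cpd add (DMSO); 37 C, 40 h; fluorescence read at 0, 8, 16, 24, 32, 40 h.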
% is scaled to controls: 0 for no effect and ±100 for the full control effect.

Compound | cytotoxicity increase
C/C(=C(\CCOP(=O)(O)O)SC(=O)c1ccccc1)N(C=O)Cc1cnc(C)nc1N | 0.403% [at 6.97 µM]
CCCCOC(=O)CCCCCCCC(=O)OCCCC | -1.63%
CN1C[C@H]2c3ccccc3Oc3ccc(Cl)cc3[C@@H]2C1 | 7.29% [at 35.3 µM]
O=C(O)c1ccccc1Cl | -6.32%
Cc1cc(N)c2cc(NC(=O)Nc3ccc4nc(C)cc(N)c4c3)ccc2n1 | -46.1% [at 35.3 µM]
O=C1CCC(=O)O1 | -0.53%
O=C(NCCO[N+](=O)[O-])c1cccnc1 | -3.96% [at 35.3 µM]
C[C@H](CCC(=O)O)[C@H]1CC[C@H]2[C@@H]3CC[C@@H]4C[C@H](O)CC[C@]4(C)[C@H]3C[C@H](O)[C@]12C | 0.102%
CCc1cc(C2=C(C(=O)O)N(c3ccccc3C(F)(F)F)S(=O)(=O)c3ccccc32)cc2c1OCO2 | 8.67%
